Screening results from PubChem.
HP1b chromo inh: blocks HP1-beta chromodomain binding to methylated histone tails; P83916; AlphaScreen HP1-beta / biotin-H3K9me3 peptide binding; Potency, µM (highest dose often 114 µM), for the others: at the highest dose activity change, negative = inhibition, most hits filed as inhibitors; hit rate 0.56% among 390,000; further: nearly all actives have a fitted effect of over 70% in size
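Compound inhibition of the preformed complex between 50 nM HP1-beta and 50 nM biotinylated H3K9me3 peptide was read by AlphaScreen. Buffer was PBS pH 7.4 with 0.01% Tween-20. Incubations ran 30 min at room temperature, with 10 ug/mL donor/acceptor beads.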
BAZ2B inh: blocks human BAZ2B; Q9UIF8; AlphaScreen BAZ2B-H3K14Ac peptide displacement; Potency, µM (highest dose often 114 µM), inactives show top-dose activity change, negative = inhibition, most hits filed as inhibitors; hit rate 4.4% among 360,000; further: on the % scale 0 is the no-effect control and ±100 the full control effect; nearly all actives have a fitted effect of over 60% in size
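AlphaScreen luminescence quantifies BAZ2B engagement of H3K14Ac peptide; the protein and biotinylated peptide are both at 50 nM final, buffer PBS pH 7.4 with 0.01% Tween-20, all steps at room temperature.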
G9a block: inhibitors of human histone lysine methyltransferase G9a; Q96KQ7; G9a H3K9 monomethylation, AlphaScreen, 2 h; Potency, µM (highest dose often 102 µM), for inactives: at the top dose activity, negative = inhibition, usual class: inhibitors; hit rate 8.8% among 350,000; AID 504332; further: on the % scale 0 is the no-effect control and ±100 the full control effect; nearly all actives have a fitted effect of over 75% in size
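G9a (20 nM) was preincubated 15 min with compound, then reacted 2 h at room temperature with 500 nM biotin-H3K9 peptide and 20 µM SAM. Monomethyl-H3K9 detected by AlphaScreen using anti-H3K9me1 antibody.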
JMJD2A Tudor: JMJD2A Tudor domain (human) inhibition; AlphaScreen JMJD2A-Tudor / H3K4me3 peptide binding; Potency, µM (titrated, usually from 114 µM), for the others: at the highest dose activity change, negative = inhibition, hits mostly inhibitors; O75164; hit rate 4.4% among 390,000; further: on the % scale 0 is the no-effect control and ±100 the full control effect; nearly all actives have a fitted effect of over 50% in size
Sfp PPTase inh: inhibitors of Bacillus subtilis Sfp phosphopantetheinyl transferase; hit rate 3.5% among 310,000; Potency, µM, without a hit: largest response in the series, negative = inhibition, usual class: inhibitors; Biochemical Sfp PPTase activity, qHTS; Q9F4F7;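 further: the enzyme is Sfp with the accession as filed and its product quenches rhodamine fluorescence; 0% = enzyme reaction without inhibitor and -100% = no enzyme wells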
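Sfp 15 nM + cpd, 15 min RT; start w/ rhodamine-CoA 5 uM, BHQ-2-YbbR 12.5 uM (final); 50 mM Hepes pH 7.6, 10 mM MgCl2, 0.01% NP-40, 0.01% BSA; read 525/598 nm at 0 and 30 min.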
Starred values were filed as active, the others as inactive; ? = inconclusive; · = no result shown; [ ] = dose if it differs, or a comment. Most compounds without a hit are left out; they make up all but 12% or so of the library. The call rests on the fitted dose curve; in most records, active means well fitted curve in the direction sought with a large enough effect; inconclusive means small, poorly fitted or top-dose-only effect, or another doubt; inactive means no such curve, though single readings can be large; an effect the other way counts as inactive or inconclusive. Potency means the concentration at half of the fitted maximal effect.

SMILES	HP1b chromo inh	BAZ2B inh	G9a block	JMJD2A Tudor	Sfp PPTase inh
NS(=O)(=O)c1ccc(NNC(=O)c2ccc(F)cc2F)cc1	42%	0%	11µM*	-10%	15%
CCOC(=O)c1ccc(N2CCN(c3cccc(Cl)c3)CC2)c(NC(=O)Nc2ccc(OC)cc2OC)c1	14%	-12%	-20%[59 µM]	-31%	·
CCN1CCN(C(=S)NCCc2ccccc2)CC1	?	79µM*	?	3.2µM*	-26%
COc1ccc(N2CCN(C(=O)C3CCN(S(=O)(=O)c4cccc5nonc45)CC3)CC2)cc1	2%	79µM*	?	-31%	·
CC1CCCCC12NC(=O)N(CC(=O)Nc1ccc(N3CCCCC3)cc1)C2=O (stereo unspecified)	17%	-35%	16µM*	-21%	·
COc1ccc(Nc2ccc3cc(S(=O)(=O)N4CCCC4)ccc3n2)cc1OC	22%	?	14µM*	?	·
c1ccc(NNC2=NCCCCC2)cc1	36%	0%	2.5µM*	-6%	13%
Cc1ccc(C(OCC(O)CN2CCCCC2CO)c2ccccc2)cc1 (stereo unspecified)	22%	50µM*	8%[12.7 µM]	45µM*	-1%
COc1cc(NC(=S)N2CCCCC2C)cc(OC)c1OC (stereo unspecified)	40%	-19%	-49%	-4%	45µM*
Cc1cc(C)c2sc(N(CCCN(C)C)C(=O)c3ccc(Br)s3)nc2c1	-3%	50µM*	?	?	-16%
Cc1cc(NC(=O)CSc2nc(-c3cccs3)cc(C(F)(F)F)n2)no1	18%	-4%	-7%	-5%	15%
CCCN1CN=C(Nc2nc3ccccc3o2)NC1	2%	-16%	0%	-5%	2%
CN(C)c1cc(-c2ccc(Br)cc2)oc(=O)c1Cl	15%	?	50µM*	-9%	-12%
COc1ccc(C(=O)c2ccc(Cl)cc2)c(OC)c1OC	72%	·	·	29%	·
Cc1nn(CC(=O)NCc2ccc(N(C)C)cc2)c(=O)c2nn(-c3ccccc3)c(C)c12	40%	-33%	?	-15%	·
COCCNC(=O)c1[nH]c2cc(C)ccc2c1Sc1ccc(Cl)cc1	2%	-12%	-26%[59 µM]	-20%	·
O=C1C2=C(NC(=S)NC2c2ccc(Cl)cc2)NC(c2ccc(Cl)cc2)N1c1ccc(Cl)cc1 (stereo unspecified)	18%	?	50µM*	?	?
C[C@@H]1C(=O)O[C@H]2[C@@H](O)[C@@]34[C@H]5CC(C(C)(C)C)[C@]36[C@@H](OC(=O)[C@@H]6O)O[C@@]4(C(=O)O5)[C@@]12O (stereo partly specified)	·	·	·	·	13%
CS(=O)(=O)c1nc(S(=O)(=O)c2ccc(Cl)cc2)c(N2CCC(O)CC2)s1	34%	-2%	-2%	2%	13%
O=C(NC1CCCC1)c1ccc(CSc2nc3cccnc3n2Cc2ccccc2F)cc1	23%	-7%	?	-20%	·
C=C(C)C(=O)Nc1cccc(C2=NOC3(C2)C[C@@H](C(N)=O)N(C(=O)CCCCC)C3)c1 (stereo partly specified)	1.6µM*	1.4µM*	?	1.8µM*	11%
Cc1ccc(N[S+](=O)([O-])c2cc3c(cc2CCc2ccccc2)NC(=O)CO3)cc1C	·	·	·	-7%	·
COc1ccc(N2CCN(CC(=O)Nc3ccccc3SC)CC2)cc1	?	50µM*	-50%[12.7 µM]	?	6%
CCOC(=O)C1=C(O)/C(=C/c2ccc(OCC(=O)O)c(OCC)c2)SC1=Nc1ccccc1	-6%	?	-34%	-33%	12%
COC(=O)c1c(NC(=O)CC2Nc3cc(C)c(C)cc3NC2=O)sc(C)c1C (stereo unspecified)	30%	0%	20µM*	-12%	56µM*
SMILES	HP1b chromo inh	BAZ2B inh	G9a block	JMJD2A Tudor	Sfp PPTase inh
Cc1cccc(C)c1OCC(=O)N/N=C/c1cc2c(cc1[N+](=O)[O-])OCO2	19%	-18%	?	-31%	-10%
O=C(NCc1ccc(F)cc1)C1CCCN1C(=O)Nc1cccc(F)c1 (stereo unspecified)	8%	-5%	-10%	-1%	14%
Cc1ccc(/C=N/NC(=O)c2cccc(S(=O)(=O)Nc3ccccc3Cl)c2)s1	-2%	4%	50µM*	?	0%
Cc1ccc(S(=O)(=O)Nc2ccc(N3CCCCC3)cc2)cc1	?	35µM*	22µM*	?	4%
Cc1ccc(N2CC(c3nnc(Cc4ccc(Cl)cc4)o3)CC2=O)cc1 (stereo unspecified)	24%	-6%	-31%[59 µM]	-9%	·
CC1CCC2(CC1)NC(=O)N(CC(=O)NCc1ccc(Cl)cc1)C2=O (stereo unspecified)	23%	·	·	-10%	·
